Compound activity (PubChem)
In the library only some 3.6% were active in any assay of this set; here they are far more common.
Pf apPOL inh: Pf-apPOL DNA polymerase inhibition. Recombinant Pf-apPOL, molecular beacon fluorescence, 1.5 h. inhibition, % at 10 µM. 210,000 tested, 0.25% active. AID 1794808
mHTT CaM bind: inhibitors of human mutant huntingtin-calmodulin interaction | AlphaScreen His-mHTT/GST-CaM binding, luminescence | 190,000 tested, 3.6% active | P42858 | inhibition, % at 15 µM;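 further: 0% = both proteins with DMSO and 100% = one protein alone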
Target sequence (P42858 whole entry, looked up, stated change not applied): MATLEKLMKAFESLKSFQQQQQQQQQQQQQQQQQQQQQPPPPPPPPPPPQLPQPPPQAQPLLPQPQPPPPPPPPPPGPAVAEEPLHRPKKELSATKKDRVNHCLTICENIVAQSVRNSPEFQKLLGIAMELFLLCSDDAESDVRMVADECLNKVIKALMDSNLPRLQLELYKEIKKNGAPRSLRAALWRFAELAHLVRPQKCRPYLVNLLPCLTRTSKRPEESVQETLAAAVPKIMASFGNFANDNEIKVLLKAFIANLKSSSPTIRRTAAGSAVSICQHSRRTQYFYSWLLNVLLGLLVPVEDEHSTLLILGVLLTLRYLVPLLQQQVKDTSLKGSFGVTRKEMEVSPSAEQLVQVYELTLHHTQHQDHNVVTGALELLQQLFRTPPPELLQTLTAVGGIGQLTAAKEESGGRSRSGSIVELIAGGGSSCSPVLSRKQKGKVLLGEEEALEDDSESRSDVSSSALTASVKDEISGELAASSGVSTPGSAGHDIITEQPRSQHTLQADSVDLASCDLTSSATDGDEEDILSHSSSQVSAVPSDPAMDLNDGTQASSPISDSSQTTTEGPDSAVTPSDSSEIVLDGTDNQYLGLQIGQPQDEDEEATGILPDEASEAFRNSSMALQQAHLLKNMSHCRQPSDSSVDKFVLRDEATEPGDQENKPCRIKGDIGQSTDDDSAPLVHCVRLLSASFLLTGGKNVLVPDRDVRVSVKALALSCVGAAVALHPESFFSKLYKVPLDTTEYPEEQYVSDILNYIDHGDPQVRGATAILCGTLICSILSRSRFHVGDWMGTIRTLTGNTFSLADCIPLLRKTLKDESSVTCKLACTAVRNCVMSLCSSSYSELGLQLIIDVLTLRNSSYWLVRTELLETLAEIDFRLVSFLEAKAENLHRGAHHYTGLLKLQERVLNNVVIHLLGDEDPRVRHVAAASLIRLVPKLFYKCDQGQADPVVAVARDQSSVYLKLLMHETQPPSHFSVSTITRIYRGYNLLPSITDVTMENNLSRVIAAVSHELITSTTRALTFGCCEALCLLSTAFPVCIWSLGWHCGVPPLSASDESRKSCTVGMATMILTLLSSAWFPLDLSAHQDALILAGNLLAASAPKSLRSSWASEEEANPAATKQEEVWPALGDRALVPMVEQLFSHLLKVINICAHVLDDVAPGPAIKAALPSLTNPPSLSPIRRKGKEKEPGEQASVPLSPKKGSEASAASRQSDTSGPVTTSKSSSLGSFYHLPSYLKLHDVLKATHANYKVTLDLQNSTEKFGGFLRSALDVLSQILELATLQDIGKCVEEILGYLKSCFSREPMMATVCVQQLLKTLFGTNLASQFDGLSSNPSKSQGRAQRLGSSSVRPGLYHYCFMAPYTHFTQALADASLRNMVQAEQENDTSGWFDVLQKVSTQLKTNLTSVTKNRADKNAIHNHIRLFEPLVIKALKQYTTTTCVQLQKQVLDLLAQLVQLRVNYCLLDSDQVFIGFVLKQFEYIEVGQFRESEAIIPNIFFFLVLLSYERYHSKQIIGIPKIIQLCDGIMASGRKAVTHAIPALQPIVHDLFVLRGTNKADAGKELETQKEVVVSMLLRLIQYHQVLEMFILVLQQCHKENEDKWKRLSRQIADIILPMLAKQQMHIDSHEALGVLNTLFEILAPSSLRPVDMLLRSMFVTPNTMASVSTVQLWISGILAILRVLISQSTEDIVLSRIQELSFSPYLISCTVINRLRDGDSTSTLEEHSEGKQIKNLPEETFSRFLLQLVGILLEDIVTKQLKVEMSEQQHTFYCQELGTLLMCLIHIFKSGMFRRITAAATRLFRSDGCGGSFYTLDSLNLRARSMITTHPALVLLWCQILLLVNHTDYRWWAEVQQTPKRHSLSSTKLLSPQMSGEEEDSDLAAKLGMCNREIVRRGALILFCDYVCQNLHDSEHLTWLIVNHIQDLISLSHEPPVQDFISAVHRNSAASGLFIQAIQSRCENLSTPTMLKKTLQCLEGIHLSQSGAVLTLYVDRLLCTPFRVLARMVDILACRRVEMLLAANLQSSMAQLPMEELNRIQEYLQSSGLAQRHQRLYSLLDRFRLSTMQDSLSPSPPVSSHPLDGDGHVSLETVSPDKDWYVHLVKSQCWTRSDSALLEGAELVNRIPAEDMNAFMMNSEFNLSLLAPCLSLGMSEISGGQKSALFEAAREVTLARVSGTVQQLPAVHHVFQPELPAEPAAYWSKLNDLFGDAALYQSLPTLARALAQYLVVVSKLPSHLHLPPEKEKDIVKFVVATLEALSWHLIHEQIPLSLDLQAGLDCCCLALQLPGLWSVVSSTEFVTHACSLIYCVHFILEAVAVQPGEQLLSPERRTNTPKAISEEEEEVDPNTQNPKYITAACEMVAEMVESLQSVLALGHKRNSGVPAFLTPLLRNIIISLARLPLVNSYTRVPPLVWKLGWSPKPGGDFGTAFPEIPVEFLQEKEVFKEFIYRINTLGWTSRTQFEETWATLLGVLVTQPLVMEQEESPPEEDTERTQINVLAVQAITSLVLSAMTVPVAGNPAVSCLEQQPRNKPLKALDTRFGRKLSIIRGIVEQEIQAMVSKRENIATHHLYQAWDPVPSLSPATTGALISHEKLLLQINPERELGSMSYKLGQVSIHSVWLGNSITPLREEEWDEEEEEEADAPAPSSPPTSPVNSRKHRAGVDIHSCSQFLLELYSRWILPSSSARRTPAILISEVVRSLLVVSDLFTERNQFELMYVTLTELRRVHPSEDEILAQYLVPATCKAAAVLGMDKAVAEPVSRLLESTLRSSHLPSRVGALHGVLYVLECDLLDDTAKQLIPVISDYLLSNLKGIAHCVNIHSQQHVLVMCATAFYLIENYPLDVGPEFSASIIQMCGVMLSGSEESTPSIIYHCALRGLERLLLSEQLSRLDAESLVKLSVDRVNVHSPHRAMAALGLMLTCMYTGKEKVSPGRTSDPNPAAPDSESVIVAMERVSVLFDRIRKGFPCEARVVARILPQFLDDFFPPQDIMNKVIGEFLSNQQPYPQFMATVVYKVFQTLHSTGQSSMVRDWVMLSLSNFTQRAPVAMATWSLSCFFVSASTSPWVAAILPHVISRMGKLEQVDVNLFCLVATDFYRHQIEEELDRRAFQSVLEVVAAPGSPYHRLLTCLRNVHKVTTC
* marks the source's active call; other numbers are inactive results; i = inactive; / = no result shown. No stated cut-off is given here; in the data, active means inhibition above about 50%; inactive means the rest.

SMILES	Pf apPOL inh	mHTT CaM bind
N#Cc1c(-c2ccc(Nc3ccccc3)cc2)nn(-c2ccccc2)c1N	2	53*
CC(=O)Nc1ccc(C(=O)NCc2cccc(F)c2)c(N2CCCCC2)c1	1	65*
CCOc1cc(C2C(C#N)=C(N)Oc3n[nH]c(-c4ccccc4)c32)ccc1O (configuration not stated)	-2	28
COc1ccc(CC(=O)Nc2ccc(N3CCCC3=O)c(OC)c2)cc1OC	5	-4
O=C(NCc1cscn1)C1CCN(C(=O)c2ccc(F)cc2)CC1	-7	4
Cc1[nH]nc(SCC(=O)Nc2cc(Cl)ccc2O)c1[N+](=O)[O-]	-7	52*
COc1ccccc1C(Nc1cc(C)ccn1)c1ccc2cccnc2c1O (configuration not stated)	-8	99*
COC1(C)CNc2ccccc2C(=O)N1 (configuration not stated)	-2	/
CC(=NNc1nnc(-c2ccccc2)c(-c2ccccc2)n1)c1ccco1	-3	/
CS(=O)(=O)c1ccc(NC(=O)C2COCC(=O)N2Cc2ccccc2)cc1 (configuration not stated)	-2	-8
CC(=O)Nc1ccc(NC2=CC(=NS(=O)(=O)c3ccc(C)cc3)c3ccccc3C2=O)cc1	-1	39
O=c1[nH]c2ccc(Cl)cc2c(-c2ccccc2)c1C1=NOC(c2ccc(F)cc2)C1 (configuration not stated)	5	100*
Cc1cc(C)n2nc(SCC(=O)Nc3cccc(Cl)c3)nc2n1	-9	6
O=C(c1ccccc1I)N1CCN(c2cccc(Cl)c2)CC1	-2	77*
Clc1cccc(-c2cn3ccccc3n2)c1	0	4
NC(=O)c1c(Nc2ccccc2Cl)sc(C(=O)c2ccccc2)c1N	-4	86*
COc1ccc(C(CCN2CCCC(C)C2)c2c(O)cc(OC)cc2OC)cc1 (configuration not stated)	-1	15
Cc1ccc(Nc2nccc(C3CCCN(C(=O)C(C)(C)C)C3)n2)cc1 (configuration not stated)	-3	39
O=C(CCS(=O)(=O)c1ccc(Br)s1)Nc1ccc(Br)cc1F	-11	-2
COc1cccc(C2=COC3(CCCN(C(C)=O)C3)C2)c1 (configuration not stated)	-9	-14
COc1ccc(NC(=O)N2CCC3(CC2)NC(=O)c2ccccc2N3C)c(C)c1	-4	0
O=C1/C(=C/c2ccco2)CC2CC1C/C(=C\c1ccco1)C2=O	2	47
Cn1cccc1C1CC(c2ccccc2Cl)=NN1C(=O)CN1CCCCC1 (configuration not stated)	-5	94*
CCOc1ccccc1NC(=O)N1CCC2(CC1)Nc1ccccc1-n1cccc12	-7	21
COc1ccccc1Oc1ccc(C#N)c(C#N)c1	1	-22
SMILES	Pf apPOL inh	mHTT CaM bind
Cc1nc2c(s1)CCc1oc(C(=O)N3CCCCCC3)c(C)c1-2	-11	14
Cc1cc(N=Cc2ccc([N+](=O)[O-])o2)ccc1S(=O)(=O)O	0	14
O=C(CN1C(=O)/C(=C/c2ccccc2F)Sc2ccccc21)N1CCN(C2CCCCC2)CC1	-22	75*
COc1ccc(OC)c(NC(=O)c2ccc(SC)s2)c1	-3	/
FC(F)Oc1ccccc1C1C=C(c2ccc(Br)cc2)Nc2ncnn21 (configuration not stated)	6	-1
Cc1cccc(C2c3cccn3CCN2C(=O)CC(=O)NC(C)C)c1 (configuration not stated)	1	40
Cc1c(Cl)cccc1NCn1nnc2ccccc21	5	1
CCCCC[C@H]1CN(CCCC)C(=O)[C@@H]1CC(=O)NCc1ccc(OC)cc1	-2	16
O=C(Sc1cccc2cccnc12)c1ccc([N+](=O)[O-])cc1	-2	100*
Cc1noc(COC2CCCN(C(=O)c3ccc4c(c3)OCO4)C2)n1 (configuration not stated)	-2	-9
CCOc1ccc2nc(C)cc(Nc3ccc(N4CCOCC4)cc3)c2c1	-3	25
O=C1NC(=Nc2ccccc2)S/C1=C/c1cccc(O)c1	-2	25
Cc1cccc(NC(=O)COc2ccc(Br)cc2Cl)c1C	-6	-3
COc1ccc(NC(=O)CN2CCN(C3c4ccccc4-c4ccccc43)CC2)cc1Cl	1	40
Oc1ccc(N2Cc3ccccc3C2)cc1	-8	100*
COc1ccc(Br)cc1CNc1ccc2c(c1)OCO2	-7	98*
COc1cc(NC(=O)Nc2cccc3cccnc23)cc(OC)c1OC	-6	30
COc1cc(C2C=C(c3cccc(Br)c3)Nc3ncnn32)cc(OC)c1OC (configuration not stated)	-9	100*
COc1ccc(C2c3sc(=O)[nH]c3SC3C4CCC(C4)C23)cc1 (configuration not stated)	-4	38
Cc1ccc2c(c1)N(C(=O)c1ccc(C#N)cc1)CCO2	-4	-4
CC1=Nc2ccccc2C1=Cc1sc(=N)n(-c2nccs2)c1O	0	100*
COc1ccc(-c2nc3cc(C(C)(C)C)ccc3o2)cc1O	4	61*
Cc1ccccc1-n1[nH]c(C)c(C=Nc2cc([N+](=O)[O-])cc([N+](=O)[O-])c2O)c1=O	-2	53*
CC(=NO)c1sc2scc(C)c2c1C	-7	/
O=c1c(-c2ccccc2)c(O)c(Cl)c(-c2ccccc2)n1-c1ccccc1	-7	/
SMILES	Pf apPOL inh	mHTT CaM bind
O=C(NCCCN1CCCC1)c1cc2cc3ccc(Cl)cc3nc2o1	-4	5
COc1ccc(C2=NN(C(C)=O)C(c3ccc(Cl)cc3)C2)cc1 (configuration not stated)	-4	/
COc1ccc(Br)cc1C=C1Oc2c(ccc3c2CN(Cc2ccccn2)CO3)C1=O	-197	100*
Cc1ccc(S[C@@H](CCN2CC[C@H](NC(=O)OCc3ccccc3)CCC2=O)c2ccccc2)cc1	-7	14
COc1ccc(C2=NOC(C(=O)NCc3ccc(F)cc3)C2)cc1OC (configuration not stated)	-4	15
CN(C)c1cccc(C(=O)N2CCC(CCOc3cccc(F)c3)CC2)c1	-2	84*
COCCn1cc2c3c(cccc31)CN(C(=O)c1ccc(F)cc1)CC2	-1	64*
Cc1nnc(C)c2c(C)n(C(C)c3ccccc3)c(C)c12 (configuration not stated)	7	74*
COc1ccc(OC)c(NC(=O)c2nc(-c3ccc(C)cc3)n3c2CCCCC3)c1	5	13
COc1ccc(-c2nnc(NC(=O)CN3C(=O)c4ccccc4C3=O)o2)c(OC)c1	4	52*
N#Cc1nc(COc2ccccc2Cl)oc1NCc1cccnc1	-1	23
COc1ccc(C2CCC3(CCC(=O)N3CCOC(=O)C(C)C)CC2)cc1 (configuration not stated)	-9	23
